From PubChem BioAssay (NCI)
“And” between values parts separate entries of the source, which are not always exact repeats. Identical values can stand only once. The panel holds about 79,000 compounds, 15% with a hit somewhere; the sample as a whole holds those more often. Values without a mark were called inactive. The source made the active and inactive calls. No stated cut-off is given here; in the data, active means growth inhibition above about 70%; inactive means the rest.

Legend:
[1] = NCI Yeast Anticancer Drug Screen. Data for the rad50 strain (AID 155);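 further: 0% = growth of vehicle-only cultures of the same strain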; details: S. cerevisiae rad50 strain growth inhibition, active compounds read high; at 50.0 µM unless noted
Summary of the method: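 Compounds were tested on a yeast strain with an engineered DNA damage repair alteration; the reported value is growth inhibition normalised to vehicle treatment.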

[2] = NCI Yeast Anticancer Drug Screen. Data for the mec2-1 strain (AID 157); details: S. cerevisiae mec2-1 strain, active compounds read high; at 50.0 µM unless noted
Summary of the method: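 Test agents were screened against the mec2-1 yeast strain, with defined DNA repair or cell cycle alteration. Growth was scored as inhibition against vehicle-only controls.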

[3] = NCI Yeast Anticancer Drug Screen. Data for the sgs1 mgt1 strain (AID 161);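 further: 0% = growth of cultures given vehicle only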; details: S. cerevisiae sgs1 mgt1 strain, active compounds read high; at 50.0 µM unless noted
Summary of the method: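 Inhibition of yeast growth, normalised to vehicle-treated controls, is reported for a strain bearing genetic alterations in DNA damage repair.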

[4] = NCI Yeast Anticancer Drug Screen. Data for the cln2 rad14 strain (AID 165);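 further: 0% = growth equal to vehicle treated cultures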; details: S. cerevisiae cln2 rad14 strain, active compounds read high; at 50.0 µM unless noted
Summary of the method: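 Growth of compound-exposed yeast (cln2 rad14 genotype) measured and expressed as inhibition relative to vehicle.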

[5] = NCI Yeast Anticancer Drug Screen. Data for the bub3 strain (AID 167); details: S. cerevisiae bub3 mutant strain, active compounds read high; at 50.0 µM unless noted
Summary of the method: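 Growth of a checkpoint-deficient yeast mutant is measured after compound exposure. Values represent inhibition relative to vehicle.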

[6] = NCI Yeast Anticancer Drug Screen. Data for the mlh1 rad18 strain (AID 175); details: S. cerevisiae mlh1 rad18 strain growth inhibition, active compounds read high; at 50.0 µM unless noted
Summary of the method: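 In this whole-cell yeast screen, a strain with altered DNA damage repair is challenged with compound, and its growth is measured against matched vehicle-treated controls.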

| Compound | growth inhibition [1] | growth inhibition [2] | growth inhibition [3] | growth inhibition [4] | growth inhibition [5] | growth inhibition [6] |
| --- | --- | --- | --- | --- | --- | --- |
| Cc1nc(-c2cccnc2)sc1C(=O)CC(=O)C(=O)Nc1cccc(NC(=O)C(=O)CC(=O)c2sc(-c3cccnc3)nc2C)n1 | 20.2% | -0.75% | -21.6% | 0.1% | -12.9% | 6.85% |
| Cc1cc(C(c2ccccc2)n2c3ccccc3c3ccccc32)cc(C)c1O (stereo not given) | 6.5% | 11.3% | 8.45% | 0.25% | -7.55% | 16.4% |
| Cc1c(N(C)CN(C)c2c(C)n(C)n(-c3ccccc3)c2=O)c(=O)n(-c2ccccc2)n1C | -13.2% | -27.4% | -15.7% | 3.25% | -12.9% | -18% |
| COC(=O)c1cc2ccc(OC(C)=O)c(OC(C)=O)c2cn1 | 20.2% | -20.2% | 6.05% | 9.3% | 3.35% | 19.9% |
| CC(=O)N1CCC(/C(C)=N/O)CC1 | 4.9% | -10.1% | -12.6% | -33.8% | -13.8% | 0.45% |
| Cn1c2c(c3ccccc31)CCN(CCCCN1CCN(c3ccccc3)CC1)C2=O | 3.8% | -17.5% | -36% | 3.55% | -11.2% | -7.35% |
| CCCCCCCC(=O)C1C(=O)OC(C)(C)OC1=O | 9.65% | -6.45% | -7.85% | 9.65% | -0.5% | -7.15% |
| COc1ccc(C(=O)c2ccc(Br)s2)cc1 | 5.9% | -6.65% | 12.8% | -14.4% | 13.8% | 33% |
| O=c1oc2c3ccc4ccccc4c3n(CCN3CCOCC3)c2c2ccccc12 | 19.1% | -3.6% | -29.6% | 2.35% | -19.9% | -3.9% |
| C[N+]1(CCN=C=NC2CCCCC2)CCOCC1 | -11.9% | 10.8% | 16.9% | -12.2% | 17.9% | 14.4% |
| N#Cc1c(-c2ccccc2)[nH]c2ccccc2c1=O | 54.7% | 55.4% | 2.05% | 11.3% | -3.65% | -17.5% |
| C=CSS/C(=C/N(C=O)Cc1cnc(C)nc1N)CCO | -10.6% | -33.5% | -18.9% | 1.85% | -17.1% | -10% |
| CCN(CC)c1ccc(C(c2ccc(N(CC)CC)cc2Cl)c2cccc3ccccc23)c(Cl)c1 | 24.8% | 19.8% | 30.3% | 36.2% | 22.4% | 7.85% |
| C/C(=N\O)C(=O)c1ccc(C)cc1 | -0.05% | -12.7% | 2.2% | -30.6% | -22.7% | -8.7% |
| CCCCCCCCCCCCCCCCC(C(=O)O)C(O)(CC(=O)O)C(=O)O (stereo not given) | 2.8% and 41.7% | -14.7% and 16.6% | 14.5% and 43.4% | -10.7% and 16.6% | -7.9% and 33.4% | 7.25% and 31.6% |
| CCN(CC)CCN(C(=O)C(C)(C)C)c1ccccc1N | -30.8% | -27.9% | -17.1% | -18.6% | -19.1% | -4% |
| O=C(O)CCNCCC(=O)O | 8.45% | -6.75% | 3.6% | -25.5% | 5.05% | 9.7% |
| O=C(Nc1ccc2ccccc2c1)c1ccccc1Cl | 1.65% | -4.4% | 21.9% | -7.15% | 17.1% | 32.3% |
| CCOC(=O)C(C)(c1[nH]c2ccccc2c1C)c1[nH]c2ccccc2c1C | -0.55% | -6.2% | -14.2% | -1.4% | -14.6% | -5.7% |
| O=C(O)/C=C/c1ccc(OS(=O)(=O)O)cc1 | -12.6% | -31.4% | -14.9% | 7.8% | -9.8% | -7.4% |

| Compound | growth inhibition [1] | growth inhibition [2] | growth inhibition [3] | growth inhibition [4] | growth inhibition [5] | growth inhibition [6] |
| --- | --- | --- | --- | --- | --- | --- |
| CC(=C=CC(c1ccccc1)(c1ccccc1)c1ccccc1)CC(c1ccccc1)(c1ccccc1)c1ccccc1 | 95% (active) | 97.8% (active) | 90.3% (active) | 97.1% (active) | 98% (active) | 94% (active) |
| CCC(/C=C/c1ccc(C)cc1)=N\NC(=O)c1ccccc1 | -0.25% | -2.3% | -1.1% | 19.2% | 3.35% | 3.05% |
| CCCCCCCCCCCCCCCCCCc1ccc(O)cc1O | -2.05% | -2.05% | -15.9% | 12.6% | 1.75% | -5.2% |
| Nc1ccccc1SC1CC(=O)N(c2ccc3c(c2)OCO3)C1=O (stereo not given) | 6.55% | 8.85% | 20.4% | 16.4% | 8.35% | 16.3% |
| COc1cc(C)c(C)c(OC(=O)c2c(C)c(C)c(OC)c(C)c2OC)c1C | 10.3% | -17.1% | 11.3% | 8.9% | 23.6% | 16.1% |
| O=C1CSC(c2ccccc2Cl)N1N1C(=O)CSC1c1ccccc1Cl (stereo not given) | 32.4% | 19.2% | 28.1% | 27.5% | 24.3% | 28.1% |
| Nc1ccccc1SC(CC(=O)c1ccc(-c2ccccc2)cc1)c1ccco1 (stereo not given) | -18.4% | -30.6% | 17% | -9.2% | -7.6% | -31.7% |
| Cc1cc2nc3c4ccccc4scc-3c2cc1C | 99% (active) | 99.3% (active) | 99.3% (active) | 99% (active) | 99.1% (active) | 98% (active) |
| O=c1ccc(-c2ccc(-n3ccnc3)cc2)nn1CCO | -39.4% | -49.5% | -24.7% | -2.7% | -38% | -10.8% |
| CCOC(=O)C12CCCC1(O)N(NC(=O)OC)C(C)=C2C(=O)OC (stereo not given) | -6.6% | -7.65% | 2.05% | -63.4% | -5.6% | -6.5% |
| CNC(=O)c1n[nH]nc1Sc1c([N+](=O)[O-])ncn1C | -39% | -43% | -34.1% | -34.2% | -20.6% | -29.4% |
| CCOC(=O)C1=C(O)C(=O)C=C(O)C1=N | -12.2% | -2.6% | -11.6% | 4.5% | -18.4% | 9.65% |
| O=C(N(O)c1ccccc1Cl)C(O)(c1ccccc1)c1ccccc1 | 28.2% | 16.6% | 59.1% | 37% | 31.4% | 75.5% (active) |
| O=C(O)CC1NC(/C(=C/c2ccccc2O)NC(=O)c2ccccc2)OC1=O (stereo not given) | -1.5% | -5.85% | 15.5% | -5.95% | 15.2% | -28.7% |
| CC1(C)CC(O)CC(C)(C)N1 | 2.9% | -8.7% | -1.6% | -2.6% | -1% | 1.9% |
| O=NNc1ccc(S(=O)(=O)c2ccc3ccccc3c2)cn1 | 31.7% | 12.8% | -24.9% | -8.95% | -25.6% | -88.5% |
| CCC(C)(CC)c1ccc(C)cc1OC | -4.9% | 8.15% | -7.1% | 18.6% | 24.6% | 6.9% |
| COC1=Nc2ccccc2N2CCN=C12 | 4.55% | -23.6% | -8.7% | -1.35% | -8.75% | -12.8% |
| O=C(Cc1nc2ccc(C(=O)c3ccccc3)cc2[nH]c1=O)C(=O)Nc1ccc(C(F)(F)F)cc1[N+](=O)[O-] | 8.45% | 14.7% | -3.9% | -6.25% | -12.1% | 18.1% |
| O=C1c2cc(F)ccc2-c2c(F)ccc(F)c21 | 38.1% | 8.7% | 27.7% | 11.1% | 23.6% | 23.5% |
